Data from the supplement of paper PMC11732987, “Enantioselective OTUD7B fragment discovery through chemoproteomics screening and high-throughput optimisation” (Communications Chemistry, 2025).

Legend:
Test in all cases: log2 ratio of Biotin-Ahx-Ub-VS probe labelling (fragment/DMSO); higher = less target engagement (more negative = stronger competition), active = hit call of the paper (q ≤ 0.05, log2 ratio ≤ -1)
Conditions in all cases: compound concentration: 200 uM; treatment time: 3 h
USP34 = USP34 (UniProt Q70CQ2)
In short: (§1)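 HEK293T lysate (495 µg per sample, in Tris/CHAPS/IGEPAL buffer with protease inhibitors) was treated in triplicate with fragment at 200 µM or with DMSO for 3 h. It was then treated with Biotin-Ahx-Ub-VS (0.5 µM final) for 1 h. Labelled DUBs were NeutrAvidin-enriched, digested with LysC and trypsin, and run by diaPASEF LC-MS/MS. Spectronaut label-free quantities were global-median-normalised. Values are average log2 ratios fragment/DMSO by unpaired t-test, using proteins with ≥2 unique peptides.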

USP36 = molecular target: T1, USP36 (UniProt Q9P275)
T1 sequence (whole entry): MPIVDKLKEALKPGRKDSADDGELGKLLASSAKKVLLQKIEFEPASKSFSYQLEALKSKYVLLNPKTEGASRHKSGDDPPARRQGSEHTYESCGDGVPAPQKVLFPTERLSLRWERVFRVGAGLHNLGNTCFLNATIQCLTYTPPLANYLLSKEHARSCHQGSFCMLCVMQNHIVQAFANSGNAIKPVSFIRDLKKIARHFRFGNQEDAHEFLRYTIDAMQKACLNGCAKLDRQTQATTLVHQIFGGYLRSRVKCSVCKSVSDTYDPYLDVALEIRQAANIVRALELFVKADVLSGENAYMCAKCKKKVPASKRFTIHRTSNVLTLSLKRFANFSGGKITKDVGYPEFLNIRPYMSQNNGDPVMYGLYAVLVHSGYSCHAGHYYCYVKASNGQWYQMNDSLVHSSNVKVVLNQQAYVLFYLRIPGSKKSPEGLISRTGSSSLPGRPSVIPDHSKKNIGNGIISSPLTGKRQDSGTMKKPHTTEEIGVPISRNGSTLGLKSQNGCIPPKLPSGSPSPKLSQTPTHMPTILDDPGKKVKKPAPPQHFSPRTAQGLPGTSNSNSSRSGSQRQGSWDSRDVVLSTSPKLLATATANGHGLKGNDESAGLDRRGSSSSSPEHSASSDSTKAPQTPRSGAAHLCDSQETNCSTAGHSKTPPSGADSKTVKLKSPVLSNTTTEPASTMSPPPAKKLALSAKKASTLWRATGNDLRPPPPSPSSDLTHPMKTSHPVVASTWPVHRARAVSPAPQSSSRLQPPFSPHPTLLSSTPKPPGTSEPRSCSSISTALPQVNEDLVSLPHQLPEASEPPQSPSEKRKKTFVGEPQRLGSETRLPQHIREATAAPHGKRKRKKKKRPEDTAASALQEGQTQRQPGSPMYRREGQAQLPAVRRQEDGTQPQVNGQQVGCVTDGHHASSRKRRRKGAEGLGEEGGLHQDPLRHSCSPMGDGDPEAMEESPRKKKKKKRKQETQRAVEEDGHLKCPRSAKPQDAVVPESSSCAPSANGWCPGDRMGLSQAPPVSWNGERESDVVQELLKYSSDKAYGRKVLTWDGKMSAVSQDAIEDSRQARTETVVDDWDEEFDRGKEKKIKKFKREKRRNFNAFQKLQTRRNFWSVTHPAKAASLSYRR
In short: as §1

USP38 = molecular target: T2, USP38 (UniProt Q8NB14)
T2 sequence (whole entry): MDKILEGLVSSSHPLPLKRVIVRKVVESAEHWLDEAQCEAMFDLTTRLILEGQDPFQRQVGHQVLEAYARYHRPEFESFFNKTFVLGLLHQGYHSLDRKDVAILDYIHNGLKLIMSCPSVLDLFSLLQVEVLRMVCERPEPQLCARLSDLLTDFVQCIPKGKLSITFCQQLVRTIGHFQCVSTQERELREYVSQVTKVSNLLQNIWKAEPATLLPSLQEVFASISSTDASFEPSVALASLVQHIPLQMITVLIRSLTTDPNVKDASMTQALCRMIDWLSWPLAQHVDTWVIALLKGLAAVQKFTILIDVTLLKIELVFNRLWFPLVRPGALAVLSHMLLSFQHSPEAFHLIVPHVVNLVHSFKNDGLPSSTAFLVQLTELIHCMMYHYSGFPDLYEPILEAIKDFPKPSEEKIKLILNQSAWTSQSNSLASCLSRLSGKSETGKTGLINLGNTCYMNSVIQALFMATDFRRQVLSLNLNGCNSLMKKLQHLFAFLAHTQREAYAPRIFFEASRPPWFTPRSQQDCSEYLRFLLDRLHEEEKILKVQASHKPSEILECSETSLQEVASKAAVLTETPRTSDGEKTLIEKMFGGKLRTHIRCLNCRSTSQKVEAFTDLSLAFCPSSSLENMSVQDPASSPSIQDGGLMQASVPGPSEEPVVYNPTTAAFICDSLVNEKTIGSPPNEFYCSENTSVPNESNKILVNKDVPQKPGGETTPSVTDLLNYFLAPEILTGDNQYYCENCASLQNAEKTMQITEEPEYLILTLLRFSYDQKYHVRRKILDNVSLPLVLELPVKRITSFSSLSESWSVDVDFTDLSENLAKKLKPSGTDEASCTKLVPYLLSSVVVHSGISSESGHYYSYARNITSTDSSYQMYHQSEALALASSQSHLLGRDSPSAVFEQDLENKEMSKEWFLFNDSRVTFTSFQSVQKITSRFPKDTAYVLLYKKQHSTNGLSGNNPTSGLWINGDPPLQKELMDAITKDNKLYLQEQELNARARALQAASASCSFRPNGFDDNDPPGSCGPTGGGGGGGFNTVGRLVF
In short: as §1

USP39 = molecular target: T3, USP39 (UniProt Q53GS9)
T3 sequence (whole entry): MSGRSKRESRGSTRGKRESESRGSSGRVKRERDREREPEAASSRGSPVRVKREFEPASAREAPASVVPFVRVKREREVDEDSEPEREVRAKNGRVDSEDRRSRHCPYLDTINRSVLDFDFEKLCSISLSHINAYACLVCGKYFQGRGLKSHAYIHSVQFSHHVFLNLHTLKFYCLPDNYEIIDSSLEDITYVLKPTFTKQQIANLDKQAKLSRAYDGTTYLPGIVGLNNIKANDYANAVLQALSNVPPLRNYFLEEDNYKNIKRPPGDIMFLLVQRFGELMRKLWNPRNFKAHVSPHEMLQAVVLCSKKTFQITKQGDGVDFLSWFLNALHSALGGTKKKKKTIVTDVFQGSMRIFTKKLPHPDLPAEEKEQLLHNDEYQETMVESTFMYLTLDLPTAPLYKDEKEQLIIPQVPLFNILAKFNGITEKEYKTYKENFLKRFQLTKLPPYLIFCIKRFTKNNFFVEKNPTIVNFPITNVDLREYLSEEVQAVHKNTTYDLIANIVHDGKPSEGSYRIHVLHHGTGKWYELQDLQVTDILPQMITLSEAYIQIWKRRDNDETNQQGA
In short: as §1

USP4 = molecular target: T4, USP4 (UniProt Q13107)
T4 sequence (whole entry): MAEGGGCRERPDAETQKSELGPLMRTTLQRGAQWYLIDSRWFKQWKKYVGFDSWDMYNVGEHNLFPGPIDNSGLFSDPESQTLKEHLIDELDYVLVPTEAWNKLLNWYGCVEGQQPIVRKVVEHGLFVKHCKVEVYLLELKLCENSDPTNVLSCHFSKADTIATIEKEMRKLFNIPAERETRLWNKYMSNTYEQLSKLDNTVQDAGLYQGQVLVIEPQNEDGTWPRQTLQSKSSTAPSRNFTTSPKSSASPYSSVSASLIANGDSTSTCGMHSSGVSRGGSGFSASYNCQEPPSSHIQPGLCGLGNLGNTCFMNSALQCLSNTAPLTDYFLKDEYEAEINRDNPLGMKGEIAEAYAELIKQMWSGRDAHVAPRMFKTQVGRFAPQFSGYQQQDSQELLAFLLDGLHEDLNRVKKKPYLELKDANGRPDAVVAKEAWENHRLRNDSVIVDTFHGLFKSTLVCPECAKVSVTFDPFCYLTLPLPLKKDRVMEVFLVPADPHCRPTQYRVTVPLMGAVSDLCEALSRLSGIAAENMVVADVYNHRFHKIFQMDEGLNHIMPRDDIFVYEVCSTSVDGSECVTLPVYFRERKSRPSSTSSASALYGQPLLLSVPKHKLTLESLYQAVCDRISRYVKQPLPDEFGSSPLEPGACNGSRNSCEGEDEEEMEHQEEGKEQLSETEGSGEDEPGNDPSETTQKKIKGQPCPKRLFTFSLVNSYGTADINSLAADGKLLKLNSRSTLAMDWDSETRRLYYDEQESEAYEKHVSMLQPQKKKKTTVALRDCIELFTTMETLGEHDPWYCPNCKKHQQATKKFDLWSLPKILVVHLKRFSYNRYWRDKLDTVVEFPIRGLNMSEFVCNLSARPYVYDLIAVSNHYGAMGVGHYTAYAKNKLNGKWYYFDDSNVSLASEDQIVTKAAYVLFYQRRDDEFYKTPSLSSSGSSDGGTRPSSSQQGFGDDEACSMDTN
In short: as §1

Measured: log2 ratio of Biotin-Ahx-Ub-VS probe labelling

Sequence of USP34 (Q70CQ2 whole entry, the tested form may be a part): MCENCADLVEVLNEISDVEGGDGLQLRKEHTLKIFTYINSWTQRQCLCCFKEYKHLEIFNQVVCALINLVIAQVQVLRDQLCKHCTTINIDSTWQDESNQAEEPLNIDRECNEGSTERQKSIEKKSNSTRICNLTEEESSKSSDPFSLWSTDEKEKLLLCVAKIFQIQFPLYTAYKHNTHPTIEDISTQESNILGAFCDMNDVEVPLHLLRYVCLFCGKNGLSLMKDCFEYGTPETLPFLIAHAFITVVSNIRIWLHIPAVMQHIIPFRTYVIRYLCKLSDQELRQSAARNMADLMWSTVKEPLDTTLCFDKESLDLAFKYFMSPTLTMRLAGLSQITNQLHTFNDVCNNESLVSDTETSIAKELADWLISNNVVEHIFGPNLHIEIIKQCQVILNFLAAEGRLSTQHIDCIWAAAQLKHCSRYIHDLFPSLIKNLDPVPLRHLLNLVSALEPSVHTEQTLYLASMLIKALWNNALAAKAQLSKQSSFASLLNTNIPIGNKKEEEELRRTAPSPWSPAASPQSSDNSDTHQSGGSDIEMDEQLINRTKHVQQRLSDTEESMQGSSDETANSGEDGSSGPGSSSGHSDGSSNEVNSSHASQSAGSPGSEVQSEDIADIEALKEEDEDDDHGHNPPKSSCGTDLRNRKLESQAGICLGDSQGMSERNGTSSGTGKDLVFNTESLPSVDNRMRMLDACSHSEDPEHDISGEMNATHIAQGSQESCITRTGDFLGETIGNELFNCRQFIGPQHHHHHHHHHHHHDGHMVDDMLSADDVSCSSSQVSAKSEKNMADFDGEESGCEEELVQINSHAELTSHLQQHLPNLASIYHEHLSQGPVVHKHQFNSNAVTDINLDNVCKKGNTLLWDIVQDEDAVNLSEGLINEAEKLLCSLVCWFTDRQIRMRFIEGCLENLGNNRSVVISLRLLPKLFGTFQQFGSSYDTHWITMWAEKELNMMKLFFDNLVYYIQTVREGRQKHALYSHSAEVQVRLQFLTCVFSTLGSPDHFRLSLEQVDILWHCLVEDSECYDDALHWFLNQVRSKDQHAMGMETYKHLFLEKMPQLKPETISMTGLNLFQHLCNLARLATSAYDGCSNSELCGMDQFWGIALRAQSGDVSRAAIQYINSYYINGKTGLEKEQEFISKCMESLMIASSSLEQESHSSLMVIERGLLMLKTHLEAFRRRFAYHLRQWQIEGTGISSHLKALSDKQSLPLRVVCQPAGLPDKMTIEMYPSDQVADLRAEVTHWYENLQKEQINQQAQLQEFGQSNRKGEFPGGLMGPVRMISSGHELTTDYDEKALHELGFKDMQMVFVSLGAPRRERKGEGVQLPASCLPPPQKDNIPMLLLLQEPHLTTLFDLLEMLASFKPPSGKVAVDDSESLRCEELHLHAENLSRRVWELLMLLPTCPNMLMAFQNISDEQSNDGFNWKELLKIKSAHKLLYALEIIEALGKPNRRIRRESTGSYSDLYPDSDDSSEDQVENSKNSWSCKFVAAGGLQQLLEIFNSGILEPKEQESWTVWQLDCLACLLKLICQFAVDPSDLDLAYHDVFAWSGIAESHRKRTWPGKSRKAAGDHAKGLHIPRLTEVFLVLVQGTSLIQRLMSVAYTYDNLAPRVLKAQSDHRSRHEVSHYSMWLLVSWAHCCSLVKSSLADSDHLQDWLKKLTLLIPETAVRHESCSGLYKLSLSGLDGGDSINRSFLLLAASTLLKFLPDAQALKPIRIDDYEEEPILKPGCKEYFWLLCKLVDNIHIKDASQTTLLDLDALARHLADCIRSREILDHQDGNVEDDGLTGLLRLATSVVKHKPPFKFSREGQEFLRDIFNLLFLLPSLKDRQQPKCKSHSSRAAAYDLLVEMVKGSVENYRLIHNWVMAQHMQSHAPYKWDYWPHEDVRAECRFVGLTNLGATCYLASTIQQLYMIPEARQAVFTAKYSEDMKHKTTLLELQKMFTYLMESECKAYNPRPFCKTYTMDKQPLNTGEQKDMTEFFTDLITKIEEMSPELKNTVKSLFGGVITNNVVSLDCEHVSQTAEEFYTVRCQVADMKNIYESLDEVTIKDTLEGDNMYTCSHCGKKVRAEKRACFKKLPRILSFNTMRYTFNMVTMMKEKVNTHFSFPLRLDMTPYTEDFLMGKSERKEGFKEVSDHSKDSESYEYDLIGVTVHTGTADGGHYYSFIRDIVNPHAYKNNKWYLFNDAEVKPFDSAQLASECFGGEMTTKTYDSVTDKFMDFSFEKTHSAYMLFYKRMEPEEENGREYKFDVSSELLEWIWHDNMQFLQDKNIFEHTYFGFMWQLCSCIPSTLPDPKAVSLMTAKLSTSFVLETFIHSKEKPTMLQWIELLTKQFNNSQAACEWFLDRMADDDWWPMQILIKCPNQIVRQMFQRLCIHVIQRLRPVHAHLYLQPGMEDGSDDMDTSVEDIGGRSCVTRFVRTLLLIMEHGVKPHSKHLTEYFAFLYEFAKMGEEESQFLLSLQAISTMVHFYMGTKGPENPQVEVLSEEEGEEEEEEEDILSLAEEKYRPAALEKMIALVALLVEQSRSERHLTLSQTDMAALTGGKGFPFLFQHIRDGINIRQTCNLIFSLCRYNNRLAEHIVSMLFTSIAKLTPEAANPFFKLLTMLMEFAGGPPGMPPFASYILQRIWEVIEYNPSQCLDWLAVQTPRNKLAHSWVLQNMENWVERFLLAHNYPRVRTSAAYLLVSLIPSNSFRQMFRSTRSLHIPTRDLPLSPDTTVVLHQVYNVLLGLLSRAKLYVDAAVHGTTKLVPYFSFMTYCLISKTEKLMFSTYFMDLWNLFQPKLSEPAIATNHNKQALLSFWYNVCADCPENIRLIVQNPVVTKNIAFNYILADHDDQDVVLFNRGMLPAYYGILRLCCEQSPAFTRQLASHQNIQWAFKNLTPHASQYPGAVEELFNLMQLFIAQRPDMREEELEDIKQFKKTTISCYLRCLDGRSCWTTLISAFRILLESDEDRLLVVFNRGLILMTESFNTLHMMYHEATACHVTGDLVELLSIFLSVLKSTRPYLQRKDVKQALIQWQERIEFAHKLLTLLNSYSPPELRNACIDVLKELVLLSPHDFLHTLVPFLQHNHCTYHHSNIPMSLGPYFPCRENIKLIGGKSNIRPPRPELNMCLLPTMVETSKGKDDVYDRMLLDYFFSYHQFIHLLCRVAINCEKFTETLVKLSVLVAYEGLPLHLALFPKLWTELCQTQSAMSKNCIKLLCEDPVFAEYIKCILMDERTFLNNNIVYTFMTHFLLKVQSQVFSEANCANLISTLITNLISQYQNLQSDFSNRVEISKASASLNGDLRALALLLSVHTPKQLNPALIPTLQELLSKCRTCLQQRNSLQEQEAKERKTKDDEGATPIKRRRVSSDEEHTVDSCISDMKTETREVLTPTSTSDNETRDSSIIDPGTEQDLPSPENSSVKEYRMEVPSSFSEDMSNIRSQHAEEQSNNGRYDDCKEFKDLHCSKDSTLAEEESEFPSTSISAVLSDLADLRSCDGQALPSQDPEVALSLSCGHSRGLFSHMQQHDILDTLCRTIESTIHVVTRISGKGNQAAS

Cc1nc(-c2cccc(NC(=O)CCl)c2)cs1
inactive: USP34 -0.392 | USP36 0.0209 | USP38 -0.179 | USP39 0.188 | USP4 -0.239
